We go through five molecules from PubChem BioAssay.

Assay [1] has as its system Wnt5a (protein binding on small-molecule microarray). As to the kind of experiment: small molecules binding Wnt5a protein – biophysical, small-molecule microarray, 635/667 nm fluorescence, primary screen (AID 1142).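 Further: fluorescence read at 667 nm with signal to noise per printed feature.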 The conditions noted are these: 635 nm fluorescence, higher = more signal.
Assay [2] is described as follows: ATP-based viability of Huh7 replicon cells – cell-based, CellTiter-Glo luminescence, basal, 48 h, cytotoxicity control for HCV replication inhibitor project, primary screen (AID 1143).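 Further: Huh7 hepatoma cells carrying a hepatitis C replication reporter with no stimulus; test concentration not given here.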 Particulars: higher = more signal, called active from +8 up or from −8 down. On the technique in general: A replicon is a self-replicating genome or part of one, used to study replication in cells.

Assay [3] in a line: Pseudomonas biofilm growth suppression – PAO1 strain, BacTiter-Glo luminescence, LB-PBS, primary screen (AID 1144). Particulars: P. aeruginosa PAO1 biofilm, 12 h, higher = more signal.
The nature of assay [4]: basal CRE-LacZ reporter activity in PC12 – cell-based, unstimulated, primary screen (AID 1145). The conditions noted are these: no forskolin, luminescence, 4.5 h, higher = more signal, called active from +8 up or from −8 down.
Assay [5] in a line: forskolin-driven CRE-LacZ activity in PC12 – cell-based, CRE-LacZ reporter, forskolin-stimulated, primary screen (AID 1146).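 Further: PC12 cells with 6xCRE LacZ reporter stimulated by forskolin 10 µM; beta-galactosidase reporter signal reflecting CREB driven transcription.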 The conditions noted are these: luminescence, 4.5 h, higher = more signal, called active from +8 up or from −8 down.
Assay [6] addresses Streptavidin (Streptomyces avidinii) (UniProt P22629). As to the kind of experiment: compounds binding control protein streptavidin – biophysical, small-molecule microarray, 635/667 nm fluorescence, artefact control for SMM compound annotation, primary screen (AID 1147).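 Further: signal reflects streptavidin binding to arrayed compounds as a control protein.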 The conditions noted are these: higher = more signal.
The nature of assay [7]: probe aInhba binding on compound microarray – biochemical, small-molecule microarray, 635/667 nm fluorescence, primary screen (AID 1148).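 Further: score merges 667nm spot fluorescence with signal-to-noise for antibody binding to printed compounds.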 Particulars: higher = more signal.
The target in assay [8] is Torsin-1A (Homo sapiens) (UniProt O14656). The experiment in a line: TOR1A wild-type binding on microarray – cell lysate, small-molecule microarray, lysate, 635/667 nm, primary screen (AID 1149). Particulars: COS7 hTOR1A-WT lysate, 635 nm fluorescence, higher = more signal.
Chain of Torsin-1A (Homo sapiens) (O14656 whole entry, looked up): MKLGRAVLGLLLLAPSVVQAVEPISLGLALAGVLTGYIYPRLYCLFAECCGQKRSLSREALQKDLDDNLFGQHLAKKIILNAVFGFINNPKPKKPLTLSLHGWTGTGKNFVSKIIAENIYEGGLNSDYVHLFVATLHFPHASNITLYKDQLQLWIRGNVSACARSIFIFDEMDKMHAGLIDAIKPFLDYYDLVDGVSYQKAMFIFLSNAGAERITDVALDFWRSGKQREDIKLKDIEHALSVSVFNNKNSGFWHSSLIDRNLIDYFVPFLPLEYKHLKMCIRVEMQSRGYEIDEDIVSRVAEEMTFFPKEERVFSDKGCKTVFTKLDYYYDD
The target is the same in assay [9]. The experiment in a line: torsin A mutant lysate binding on microarrays – cell lysate, small-molecule microarray, COS7 lysate, 635/667 nm fluorescence, primary screen (AID 1150).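 Further: score pools 667 nm emission and signal to noise measuring lysate protein binding.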 Particulars: COS7 hTOR1A mutant lysate, 635 nm fluorescence, higher = more signal.
Assay [10] relates to Sonic hedgehog protein (Shh). The experiment in a line: Sonic hedgehog microarray binding compounds – biochemical, small-molecule microarray, 635/667 nm fluorescence, primary screen (AID 1151).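 Further: Shh protein binding to compounds spotted on small-molecule microarray slides; score combines spot fluorescence intensity with signal-to-noise across triplicate slides.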 The conditions noted are these: 635 nm fluorescence, higher = more signal.
Assay [11] is described as follows: optical density shifts of acrAB sulA E. coli – strain DRC41, OD650, 48 h, E. coli filamentation inducer project, primary screen (AID 1152).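 Further: E. coli MC1000 strain DRC41 lacking acrAB efflux pump and sulA.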 The conditions noted are these: higher = more signal, called active from +8 up or from −8 down.
Assay [12] in a line: probe aLefty1 binding on compound microarray – biochemical, small-molecule microarray, 635/667 nm fluorescence, primary screen (AID 1153).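 Further: score merges spot fluorescence with signal-to-noise ratio from the scanned slide images.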 Particulars: higher = more signal.
Assay [13] can be described thus: plasmodial surface anion channel blockers, osmotic lysis – cell-based, P. falciparum Indochina, OD700, 1 h, primary screen (AID 1154). Particulars: P. falciparum Indochina infected RBC osmotic lysis, higher = more signal, called active from +8 up or from −8 down.
The nature of assay [14]: plasmodial surface anion channel blockers, osmotic lysis – cell-based, P. falciparum Indochina, OD700, 2 h, primary screen (AID 1155).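 Further: lysis reports solute entry through the parasite surface anion channel PSAC.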 Particulars: P. falciparum Indochina infected erythrocytes, higher = more signal, called active from +8 up or from −8 down.
Assay [15] can be described thus: changes in parasitized red cell lysis, either direction – P. falciparum Indochina, OD700, 3 h, PSAC antagonist project, primary screen (AID 1156). The conditions noted are these: P. falciparum-infected erythrocytes, osmotic lysis, higher = more signal, called active from +8 up or from −8 down.
Assay [16] can be described thus: plasmodial surface anion channel blockers, osmotic lysis – cell-based, P. falciparum Indochina, OD700, 18 h, primary screen (AID 1157). Particulars: P. falciparum Indochina infected erythrocytes, osmotic lysis OD700, 18 h; higher = more signal, called active from +8 up or from −8 down.
Assay [17] is described as follows: S6 kinase pathway phospho-S6 level changes – cell-based, A549, cytoblot, luminescence, serum-stimulated, primary screen (AID 1158).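 Further: serum-stimulated A549 lung adenocarcinoma cells; signal is phosphorylated S6 detected by cytoblot immunostaining with HRP secondary.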 The conditions noted are these: 5 h, higher = more signal.
The target of assay [18] is NADPH oxidase 2 (Homo sapiens) (UniProt P04839). The experiment in a line: compounds shifting NOX2 Amplex Red fluorescence – cell-based, HEK293-NOX2, PMA-stimulated, NOX inhibitor project, primary screen (AID 1159). Further: test concentration not given here. Particulars: 45 min, higher = more signal, called active from +8 up or from −8 down.
Chain of NADPH oxidase 2 (Homo sapiens) (P04839 whole entry, looked up): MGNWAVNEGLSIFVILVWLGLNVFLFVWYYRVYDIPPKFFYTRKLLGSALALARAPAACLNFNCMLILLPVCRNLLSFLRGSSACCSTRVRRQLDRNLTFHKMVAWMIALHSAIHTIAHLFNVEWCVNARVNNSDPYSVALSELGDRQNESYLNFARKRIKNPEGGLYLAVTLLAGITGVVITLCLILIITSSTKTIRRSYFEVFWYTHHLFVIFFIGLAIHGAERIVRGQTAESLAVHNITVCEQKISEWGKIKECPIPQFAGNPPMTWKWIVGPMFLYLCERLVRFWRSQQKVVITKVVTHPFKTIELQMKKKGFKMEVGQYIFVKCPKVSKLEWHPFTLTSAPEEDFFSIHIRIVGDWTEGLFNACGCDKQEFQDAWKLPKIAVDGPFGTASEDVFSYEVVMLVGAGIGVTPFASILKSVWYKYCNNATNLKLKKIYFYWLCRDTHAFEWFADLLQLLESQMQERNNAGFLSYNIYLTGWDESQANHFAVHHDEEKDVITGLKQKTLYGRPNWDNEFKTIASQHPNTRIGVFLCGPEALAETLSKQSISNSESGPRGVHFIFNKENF
Assay [19] has as its target NADPH oxidase 4 (Homo sapiens) (UniProt Q9NPH5). The experiment in a line: compounds shifting NOX4 Amplex Red fluorescence – cell-based, HEK293-NOX4, tetracycline-induced, NOX inhibitor project, primary screen (AID 1160). Particulars: HEK293-NOX4, Amplex Red H2O2 fluorescence, 45 min; higher = more signal, called active from +8 up or from −8 down.
For assay [20], the target named is NADPH oxidase 5 (Homo sapiens) (UniProt Q96PH1). The experiment in a line: compounds shifting NOX5 Amplex Red fluorescence – cell-based, HEK293-NOX5, NOX inhibitor project, primary screen (AID 1161). Particulars: HEK293-NOX5, ionomycin, 45 min, higher = more signal.
Chain of NADPH oxidase 5 (Homo sapiens) (Q96PH1 whole entry, looked up): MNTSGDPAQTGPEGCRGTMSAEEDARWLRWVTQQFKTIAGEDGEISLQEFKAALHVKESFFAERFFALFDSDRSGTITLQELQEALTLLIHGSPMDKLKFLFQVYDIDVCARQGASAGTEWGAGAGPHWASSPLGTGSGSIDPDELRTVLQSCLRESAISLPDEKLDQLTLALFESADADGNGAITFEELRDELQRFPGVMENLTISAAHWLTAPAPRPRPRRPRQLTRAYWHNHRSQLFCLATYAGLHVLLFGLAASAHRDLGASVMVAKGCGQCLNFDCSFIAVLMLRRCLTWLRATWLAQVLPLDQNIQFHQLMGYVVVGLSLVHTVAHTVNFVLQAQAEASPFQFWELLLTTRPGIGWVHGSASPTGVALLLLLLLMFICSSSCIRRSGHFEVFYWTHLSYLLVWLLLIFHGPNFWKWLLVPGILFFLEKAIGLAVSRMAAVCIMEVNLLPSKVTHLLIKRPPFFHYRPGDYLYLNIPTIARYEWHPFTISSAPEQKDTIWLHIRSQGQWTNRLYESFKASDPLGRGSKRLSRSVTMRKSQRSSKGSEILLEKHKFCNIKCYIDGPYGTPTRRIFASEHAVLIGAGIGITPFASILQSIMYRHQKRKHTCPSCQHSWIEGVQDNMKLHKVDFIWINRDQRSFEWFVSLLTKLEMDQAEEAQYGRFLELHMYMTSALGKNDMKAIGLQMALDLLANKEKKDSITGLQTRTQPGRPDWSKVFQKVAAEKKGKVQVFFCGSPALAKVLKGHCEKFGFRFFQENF

Activity calls are given as the source filed them. Unless noted, how the calls were made is not given here.

Chain of NADPH oxidase 4 (Homo sapiens) (Q9NPH5 whole entry, looked up): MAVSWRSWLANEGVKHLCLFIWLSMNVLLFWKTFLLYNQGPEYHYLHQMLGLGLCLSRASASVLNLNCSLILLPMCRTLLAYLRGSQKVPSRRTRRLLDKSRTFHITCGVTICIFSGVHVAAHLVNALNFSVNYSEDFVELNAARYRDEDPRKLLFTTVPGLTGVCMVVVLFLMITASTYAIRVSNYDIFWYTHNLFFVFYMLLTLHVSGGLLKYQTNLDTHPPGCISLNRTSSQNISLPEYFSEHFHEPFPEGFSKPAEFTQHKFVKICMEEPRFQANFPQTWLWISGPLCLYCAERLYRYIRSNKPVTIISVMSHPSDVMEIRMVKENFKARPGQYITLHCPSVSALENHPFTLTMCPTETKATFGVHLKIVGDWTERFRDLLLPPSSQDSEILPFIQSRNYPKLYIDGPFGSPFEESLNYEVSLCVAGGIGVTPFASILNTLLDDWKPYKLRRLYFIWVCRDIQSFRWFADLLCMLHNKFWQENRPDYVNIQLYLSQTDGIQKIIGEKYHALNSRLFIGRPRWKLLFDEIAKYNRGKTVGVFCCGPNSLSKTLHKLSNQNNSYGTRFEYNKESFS
Chain of Streptavidin (Streptomyces avidinii) (P22629 whole entry, looked up): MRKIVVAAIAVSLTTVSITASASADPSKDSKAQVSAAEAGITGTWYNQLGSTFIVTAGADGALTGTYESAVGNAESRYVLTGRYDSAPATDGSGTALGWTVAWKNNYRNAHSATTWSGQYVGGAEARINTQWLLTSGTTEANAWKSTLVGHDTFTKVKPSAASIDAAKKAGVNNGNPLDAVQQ

On to `O=C1c2ccccc2[C@](Cc2ccccc2I)(C(=O)NCC(F)(F)F)[C@H](c2ccc(CO)cc2)N1Cc1ccccc1Cl`, for which the composite z-score in [1] was 0.0919; in assay [6] it was 0.742; in assay [7], 0.216; in [8] it was -0.14; in [9], 0.34; in assay [10], 1.37. In addition, the composite z-score in assay [12] is -0.105. For the same molecule, the z-score was -0.703 (inactive) in assay [2]; -1.28 (inactive) in [3]; 0.506 (inactive) in [4]; 0.779 (inactive) in assay [5]; 0.193 (inactive) in assay [11]; 4.4 (inactive) in assay [13]. For the same molecule, the z-score is 0.208 (inactive) in assay [14]; 1.84 (inactive) in assay [15]; 0.499 (inactive) in assay [16]; 0.312 in assay [17]; 2.69 (inactive) in assay [18]; 0.566 (inactive) in assay [19]. Further, the z-score in assay [20] was found to be 1.05.
For the molecule `COC(=O)[C@H](Cc1ccccc1)N[C@@H](/C=C/C1CC1)[C@H](O)Cc1ccccc1`, the composite z-score was 1.2 in [1]; 0.648 in [6]; -0.231 in assay [7]; 0.324 in assay [8]; 0.341 in assay [9]; -0.21 in assay [10]. In addition, the composite z-score in assay [12] is -0.239. Also, the z-score in assay [2] is -0.389 (inactive); in assay [3], 0.186 (inactive); in [4] it was 1.31 (inactive); in [5] it was 0.15 (inactive); in [11] it was 0.0327 (inactive); in assay [13], 0.738 (inactive). Moreover, the z-score in assay [14] is 0.229 (inactive); in [15], -0.592 (inactive); in assay [16], 0.428 (inactive); in assay [17], -0.162; in assay [18], 0.42 (inactive); in assay [19], -0.135 (inactive). For the same molecule, the z-score in assay [20] is -1.41.
Regarding `CCCC[C@@H]1C[C@H]1[C@@H](NC(=O)c1ccco1)c1ccc(-c2ccccc2)cc1`, the composite z-score in [1] is -0.0076; in assay [6], 0.483; in assay [7], 0.033; in [8], 0.618; in [9], 0.952; in [10], -0.308. The molecule further came in with a composite z-score in assay [12] of 0.142. For the same molecule, the z-score is -2.51 (inactive) in assay [2]; 0.0577 (inactive) in assay [3]; 0.766 (inactive) in assay [4]; 0.576 (inactive) in assay [5]; -1.73 (inactive) in assay [11]; -0.38 (inactive) in [13]. In addition, the z-score was -0.912 (inactive) in [14]; 1.59 (inactive) in [15]; -1.91 (inactive) in assay [16]; 1.28 in [17]; -4.04 (inactive) in assay [18]; -3.5 (inactive) in assay [19]. Further, in [20], the z-score is -2.
With `COc1ccc([Si](C)(C)[C@@H]2[C@@H](CC(=O)N3CCC[C@H]3CO)O[C@]3(C(=O)N(c4ccccc4)c4ccccc43)[C@H]2C)cc1`, the composite z-score in [1] turned out to be 0.155; in assay [6], 0.578; in assay [7], 0.0047; in assay [8], 0.491; in assay [9] it was 0.466; in [10], 1.53. Also, the composite z-score in [12] is -0.0718. Also, the z-score in [2] was -4.58 (inactive); in assay [3], 0.439 (inactive); in assay [4], -0.0815 (inactive); in assay [5] it was 0.334 (inactive); in [11], 2.66 (inactive); in [13], 0.616 (inactive). The z-score in assay [14] was -0.748 (inactive); in [15], 1.1 (inactive); in assay [16] it was -1.44 (inactive); in assay [17] it was 0.499; in assay [18], 2.54 (inactive); in [19], 1.74 (inactive). Also, in assay [20], the z-score was found to be 2.4.
For the molecule `CCOC(=O)C[C@H]1[C@H](OC(=O)c2ccc(C(=O)c3ccccc3)cc2)[C@@H](NC(=O)c2ccccc2)c2cc(OCCCO)ccc2N1C(=O)c1ccc2ccccc2n1`, the composite z-score in assay [1] was 0.152; in [6], 1.22; in assay [7] it was -0.0468; in [8], 0.478; in assay [9] it was 0.179; in assay [10], -0.25. Besides, in [12], the composite z-score is -0.328. Further, the z-score in assay [2] was -0.0123 (inactive); in assay [3], 0.0501 (inactive); in assay [4], 3.66 (inactive); in assay [5] it was -0.712 (inactive); in [11], 0.181 (inactive); in assay [13] it was 2.66 (inactive). Further, the z-score was 0.748 (inactive) in assay [14]; -0.2 (inactive) in [15]; 0.454 (inactive) in assay [16]; -0.0519 in [17]; -1.14 (inactive) in assay [18]; 0.923 (inactive) in [19]. Also, the z-score in [20] amounted to 1.94.
